# According to PubChem BioAssay (Tox21):
# Results filed as inconclusive are left out. Active and inactive are the calls of the source. Calls come from the whole dose curve; as a rule, active = well fitted activation curve with a large enough effect in the repeat runs; inconclusive = weak or mixed curves; inactive = flat fitted curve, though single readings scatter.
# Test: A CellTox Green Cytotoxicity Assay to monitor cytotoxicity in HepG2 cells - 24 hour (AID 1224878); note: nearly all actives have a fitted effect of over 45% in size
# Details: CellTox Green fluorescence; series mostly up to 76.8 µM; cytotoxicity: at the top concentration
# From the text: National Center for Advancing Translational Sciences [NCATS]
# NIH Chemical Genomics Center [NCGC]
# U.S. Environmental Protection Agency [EPA]
# National Institutes of Environmental Health Sciences [NIEHS]
# National Toxicology Program [NTP]
# Cell-based models are critical for drug discovery. Determining the natural cytotoxic effects resulting from test compounds is an essential research activity. A CellTox Green Cytotoxicity Assay to monitor cytotoxicity in real time of continues cell culture during 40 hours of the compound treatment was used to screen Tox21 10K library compounds in HepG2 cells. CellTox Green Cytotoxicity Assay is a nonlytic, homogeneous, biofluorescent method to measure cytotoxicity in cell culture after experimental manipulation. The assay system uses a proprietary asymmetric cyanine dye that is excluded from viable cells but preferentially stains the dead cell's DNA. […] Viable cells produce no appreciable increases in fluorescence. Therefore, the fluorescence signal produced by the binding interaction with dead cell DNA is proportional to cytotoxicity.
# The mixture of HepG2 cell suspension and reagents were dispensed at 600cells/6 ul/well in 1536-well tissue culture treated black solid bottom plates using a Multidrop dispenser. After the assay plates were incubated at a 37 C/5% CO2 incubator for 5 hours, 23 nL of compounds dissolved in DMSO, positive and negative controls was transferred to the assay plate by a pintool work station. The plates were incubated at 37 C for 40 hours. The fluorescence intensity were measured at 0h, 8h, 16h, 24h, 32h and 40h time points using ViewLux plate reader during compound treatment.
# % is set by controls: 0 for no effect and ±100 for the full control effect.
Compound,cytotoxicity,Potency
FC(F)OC(Cl)C(F)(F)F (stereo not given),3.39% (inactive),
Cc1ccc(C#N)cc1,0.945% (inactive),
c1ccc([C@H]2CN3CCSC3=N2)cc1,-10.3% [at 35.3 µM] (inactive),
NCCCNCCSP(=O)(O)O,-8.81% [at 6.97 µM] (inactive),
N[C@@H](C(=O)N[C@@H]1C(=O)N2C(C(=O)O)=C(Cl)CS[C@H]12)c1ccccc1,-20.4% [at 6.97 µM] (inactive),
CCC(C)C1CCCCC1=O (stereo not given),-2.48% (inactive),
OC1CCCCC1c1ccccc1 (stereo not given),-1.91% (inactive),
O=C1CC2CC1C1CCCC21 (stereo not given),-13% (inactive),
CC1=CC(C)C(C=O)CC1 (stereo not given),3.76% (inactive),
COC(=O)NN,-3.85% (inactive),
CCc1nccnc1CC,0.289% [at 15.8 µM] (inactive),
NS(=O)(=O)c1ccccc1Cl,0.735% (inactive),
CCCN1CCCC[C@H]1C(=O)Nc1c(C)cccc1C,1.73% [at 35.3 µM] (inactive),
NC(=O)c1cn(Cc2c(F)cccc2F)nn1,-14.3% [at 35.3 µM] (inactive),
CCCC(=O)O[C@]1(C(=O)CO)CC[C@H]2[C@@H]3CCC4=CC(=O)CC[C@]4(C)[C@H]3[C@@H](O)C[C@@]21C,-19.1% [at 35.3 µM] (inactive),
CC(=O)CC(C)(C)C1CCCCC1,1.34% (inactive),
CCC(=O)OC(C)c1ccccc1 (stereo not given),-6.13% (inactive),
C=CCCCCCCCCC=O,-0.444% (inactive),
C=CCS(=O)(=O)O,10.7% (inactive),
NC(=O)Nc1ccccc1,-8.54% (inactive),

Compound,cytotoxicity,Potency
CC/C=C\CC/C=C/C(OCC)OCC,-5.69% (inactive),
O=C1CCCN1C1CCCCC1,4.27% (inactive),
C=C1CC[C@H]2C[C@@H]1C2(C)C,1.73% (inactive),
ClC(Cl)(Br)Br,-6.87% (inactive),
CCOC(=O)[C@H](CCc1ccccc1)N[C@@H](C)C(=O)N1[C@H](C(=O)O)C[C@@H]2CCC[C@@H]21,-9.46% [at 35.3 µM] (inactive),
N=C(N)c1ccc(OCCCOc2ccc(C(=N)N)cc2)cc1,-10.9% [at 35.3 µM] (inactive),
CC(C)c1cc2c(cc1S(=O)(=O)O)[C@@]1(C)CCC[C@@](C)(C(=O)O)[C@@H]1CC2,-9.68% [at 35.3 µM] (inactive),
CC(C)NCCCC1(C(N)=O)c2ccccc2-c2ccccc21,-3.07% [at 35.3 µM] (inactive),
CCC=O,1.2% (inactive),
COC(=O)CCSCCC(=O)OC,-4.4% (inactive),
COCCc1ccc(OCC(O)CNC(C)C)cc1 (stereo not given),,inactive
N[C@H]1CN(c2c(F)cc3c(=O)c(C(=O)O)cn(C4C[C@H]4F)c3c2Cl)CC12CC2 (stereo not given in full),-2.52% [at 35.3 µM] (inactive),
CCOC(=O)CCC(C)=O,0.0743% (inactive),
CO/N=C(/C(=O)N[C@@H]1C(=O)N2C(C(=O)OCOC(=O)C(C)(C)C)=C(C)CS[C@H]12)c1csc(N)n1,1.39% [at 35.3 µM] (inactive),
COC(=O)c1ccc(C)cc1C1=NC(C)(C(C)C)C(=O)N1 (stereo not given),0.375% (inactive),
N=c1nc(N2CCCCC2)cc(N)n1O,-5.4% [at 35.3 µM] (inactive),
CCOC(=O)CC(C)=O,4.31% (inactive),
CCOc1ccc(C(=O)OCCN(CC)CC)cc1,-9.28% [at 35.3 µM] (inactive),
CC[N+](C)(C)c1cccc(O)c1,-16% [at 35.3 µM] (inactive),
CC(C)NC(=O)NC(C)C,-5.91% (inactive),
